Measured values: PubChem BioAssay (NCATS)
Results filed as inconclusive are left out. Where a call stands in place of a potency, no number is given. Unmarked numbers belong to inactive results. The source made the active and inactive calls. Calls come from the whole dose curve; as a rule, active = well fitted cell-killing curve with a large enough effect; inconclusive = small, poorly fitted or top-dose-only effect, or effect the other way; inactive = flat fitted curve, though single readings scatter.

Tests used:
Assay in all cases: Primary qHTS to identify gynecologic anti-cancer compounds using libraries of approved drugs and bioactive compounds (AID 1345084); note: nearly all actives have a fitted effect of over 55% in size
Conditions in all cases: Gynecologic cancer cell panel viability, ATPlite luminescence, 48 h; series mostly up to 57.5 µM
PA-1 = tested on: PA-1
Method in brief: (§1)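 In this quantitative HTS, cell killing is estimated from loss of ATP-dependent luciferase light. Cells see five compound concentrations over a 48 h exposure.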

SKOV3 = tested on: SKOV3
Method in brief: as §1

Tov112D = tested on: Tov112D
Method in brief: as §1

Tov-21-G = tested on: Tov-21-G
Method in brief: as §1
Potency is the fitted concentration of half-maximal effect.

| SMILES | Potency (PA-1) | Potency (SKOV3) | Potency (Tov112D) | Potency (Tov-21-G) |
| --- | --- | --- | --- | --- |
| C=C1C(=O)OC2CC(C)C(CCC(C)=O)=CCC12 (stereo not drawn) | inactive | inactive | inactive |  |
| C=C1C(=O)O[C@@H]2/C=C(\C)CC/C=C(/C=O)[C@H](OC)[C@@H](OC(=O)C(C)C)[C@@H]12 | inactive | inactive | inactive |  |
| C=C(C)[C@@H]1CC[C@]2(C(=O)O)CC[C@]3(C(=O)O)[C@H](CCC4[C@@]5(C)CCC(=O)C(C)(C)C5CC[C@]43C)C12 (stereo partly drawn) | inactive |  | inactive | inactive |
| C=CC(=O)N1CCC[C@@H](n2nc(-c3cccc(C(=O)Nc4ccc(C(C)C)c(C)c4)c3)c3c(N)ncnc32)C1 | inactive |  |  | 14.1 µM (active) |
| CNc1nc(NCc2ccc(NS(C)(=O)=O)cc2Cl)cc(-c2ccccn2)n1 | inactive |  |  | inactive |
| NC(=O)CCCSc1nc(N)nc(-c2c(Cl)cc3c4c(cccc24)COC3)n1 | 0.891 µM (active) |  |  | 1 µM (active) |
| COc1cc(O)c2c(c1)/C=C/C[C@H](O)[C@H](O)C(=O)/C=C\C[C@H](C)OC2=O | 14.1 µM (active) |  |  | 17.8 µM (active) |
| CC/C=C\CC1C(=O)C=CC1(CCCCC1CCC(=O)O1)OC(C)=O (stereo not drawn) | inactive |  | inactive | inactive |
| Cc1ccc(-c2ncccn2)c(C(=O)N2C[C@H](COc3ccc(F)cn3)CC[C@H]2C)c1 | inactive |  | inactive | inactive |
| C=CC(=O)Nc1cccc(Nc2nc(Nc3ccc(OCCOC)cc3)ncc2F)c1 | 10 µM (active) | 2.82 µM (active) | 4.47 µM (active) |  |
| COc1ccc(-c2ccc3c(N4CCOCC4C)nc(N4CCOCC4C)nc3n2)cc1CO (stereo not drawn) | 0.282 µM (active) |  |  | 0.251 µM (active) |
| COc1ccc(C2(N(C)C(=O)c3ccc(NC(=O)c4ccco4)cc3)CCOCC2)cc1 | inactive |  | inactive | inactive |
| Nc1c(S(=O)(=O)c2ccccc2)c2nc3ccccc3nc2n1-c1ccc(F)cc1 | inactive |  | inactive | inactive |
| Cc1cc(CS(=O)(=O)c2ccccc2)cc(OCc2ccc(CN3CCCC3CO)cc2)c1 (stereo not drawn) | inactive |  | inactive | inactive |
| CN1CC2CN(c3ccc4oc5ccccc5c(=O)c4c3)CC2C1 (stereo not drawn) | inactive |  | inactive | inactive |
| CN(C)CCC(CSc1ccccc1)Nc1ccc(S(=O)(=O)NC(=O)c2ccc(N3CCN(Cc4ccccc4-c4ccc(Cl)cc4)CC3)cc2)cc1[N+](=O)[O-] (stereo not drawn) | inactive |  | inactive | inactive |
